# Laboratory results reported in the supplement of paper PMC8728848.
# This is one part of a sample in which the strongest signals are shown more often than they occur.
# B1: Gal 9 (Canis lupus) (protein)
# chain: MAFSSSQPPYLSPGVPFSGKIQGGLQDGLKITINGTILYCNGTRFAVNFHSGHSDSDIAFHFNPRFEEGGYVVCNTKQKGSWGSEERKMQMPFQMGNPFELCFMVNSCDFKVTVNGSHFTQYSHRVPFHYVDTLSITGAVQLSYISFQSPGVWQSSSAPITQTVIHTVQTTPGQPFPNPIIPPTAYPTPTYPMPFFTSIPGGLYPSKSIIVSGTVLPGAKRFHINLRSGNDIAFHLNPRFNENTVVRNMQINNSWGSEERSLPRKMPFVQGQSFSVWIMCEGHCFKVAVDGEHLFEYYHRLKNLLAINNMEVAGDVQLTHVQT
# Assays:
# Assay in all cases: glycan array binding signal (z-score within array); higher = stronger binding
# Details in all cases: glycan notation: IUPAC condensed, linker removed
# [1] = biological target: Fuc(a1-2)Gal(b1-3)GlcNAc(b1-2)Man(a1-3)[Fuc(a1-2)Gal(b1-3)GlcNAc(b1-2)Man(a1-6)]Man(b1-4)GlcNAc(b1-4)[Fuc(a1-6)]GlcNAc
# Outline: (§1)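 The Consortium for Functional Glycomics database supplied 3228 glycan arrays, of which those lacking an available protein sequence were dropped. The binding signal, a within-array Z-score, was averaged across arrays of the same protein sequence and across linkers. Negative scores can be read as non-binding.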
# [2] = biological target: Fuc(a1-2)Gal(b1-4)[Fuc(a1-3)]GlcNAc(b1-3)GalNAc
# Outline: as §1
# [3] = biological target: Fuc(a1-2)[GalNAc(a1-3)]Gal(b1-4)Glc
# Outline: as §1
# [4] = biological target: Fuc(a1-2)[GalNAc(a1-3)]Gal(b1-4)GlcNAc(b1-2)Man(a1-3)[Fuc(a1-2)[GalNAc(a1-3)]Gal(b1-4)GlcNAc(b1-2)Man(a1-6)]Man(b1-4)GlcNAc(b1-4)GlcNAc
# Outline: as §1
# [5] = biological target: Fuc(a1-2)[GalNAc(a1-3)]Gal(b1-4)GlcNAc(b1-3)Gal(b1-4)GlcNAc
# Outline: as §1
# [6] = biological target: Fuc(a1-2)[GalNAc(a1-3)]Gal(b1-4)GlcNAc(b1-3)Gal(b1-4)GlcNAc(b1-3)Gal(b1-4)GlcNAc
# Outline: as §1
# [7] = biological target: Fuc(a1-2)[GalNAc(a1-3)]Gal(b1-4)[Fuc(a1-3)]GlcNAc(b1-3)GalNAc
# Outline: as §1
# [8] = biological target: Fuc(a1-3)[Gal(b1-4)]GlcNAc(b1-6)[Gal(b1-3)GlcNAc(b1-3)]Gal(b1-4)Glc
# Outline: as §1
# [9] = biological target: Fuc(a1-3)[Gal(b1-4)]GlcNAc6S
# Outline: as §1
# [10] = biological target: Fuc(a1-4)GlcNAc
# Outline: as §1
# [11] = biological target: Gal(a1-3)Gal(b1-3)GlcNAc(b1-3)GalNAc
# Outline: as §1
# [12] = biological target: Gal(a1-3)GalNAc
# Outline: as §1
# [13] = biological target: Gal(b1-3)GalNAc(a1-3)[Fuc(a1-2)]Gal(b1-4)Glc
# Outline: as §1
# [14] = biological target: Gal(b1-3)[Fuc(a1-4)]GlcNAc(b1-2)Man(a1-3)[Gal(b1-3)[Fuc(a1-4)]GlcNAc(b1-2)Man(a1-6)]Man(b1-4)GlcNAc(b1-4)[Fuc(a1-6)]GlcNAc
# Outline: as §1
# [15] = biological target: Gal(b1-3)[Fuc(a1-4)]GlcNAc(b1-3)Gal(b1-3)[Fuc(a1-4)]GlcNAc
# Outline: as §1
# [16] = biological target: Gal(b1-4)GlcNAc(b1-2)Man(a1-3)Man(b1-4)GlcNAc(b1-4)GlcNAc
# Outline: as §1
# [17] = biological target: Gal3S(b1-3)GalNAc
# Outline: as §1
# [18] = biological target: Gal3S(b1-3)GlcNAc
# Outline: as §1
# [19] = biological target: Gal3S(b1-4)Glc6S
# Outline: as §1
# [20] = biological target: Gal3S(b1-4)GlcNAc
# Outline: as §1
# [21] = biological target: GalNAc(a1-3)GalNAc(b1-3)Gal(a1-4)Gal(b1-4)GlcNAc
# Outline: as §1
# [22] = biological target: Glc(a1-4)Glc
# Outline: as §1
# [23] = biological target: Glc(b1-4)Glc
# Outline: as §1
# [24] = biological target: GlcA(b1-3)GlcNAc
# Outline: as §1
# [25] = biological target: GlcNAc(b1-2)Man(a1-3)[GlcNAc(b1-2)Man(a1-6)]Man(b1-4)GlcNAc(b1-4)GlcNAc
# Outline: as §1
# [26] = biological target: GlcNAc(b1-2)[GlcNAc(b1-6)]Man(a1-6)[GlcNAc(b1-2)Man(a1-3)][GlcNAc(b1-4)]Man(b1-4)GlcNAc(b1-4)GlcNAc
# Outline: as §1
# [27] = biological target: GlcNAc(b1-3)Man
# Outline: as §1
# [28] = biological target: GlcNAc6S(b1-3)Gal(b1-4)GlcNAc
# Outline: as §1
# [29] = biological target: Man(a1-3)[Man(a1-6)]Man(a1-6)[Man(a1-3)]Man
# Outline: as §1
# [30] = biological target: Neu5Ac(a2-3)Gal(b1-3)[Neu5Ac(a2-6)]GalNAc
# Outline: as §1
# [31] = biological target: Neu5Ac(a2-3)Gal(b1-4)[Fuc(a1-3)]GlcNAc(b1-3)Gal
# Outline: as §1
# [32] = biological target: Neu5Ac(a2-6)Gal(b1-4)GlcNAc(b1-3)GalNAc
# Outline: as §1
# [33] = biological target: Neu5Ac(a2-6)GalNAc(b1-4)GlcNAc
# Outline: as §1
# [34] = biological target: Neu5Ac(a2-8)Neu5Ac(a2-3)[Gal(b1-3)GalNAc(b1-4)]Gal(b1-4)Glc
# Outline: as §1
# [35] = biological target: Neu5Ac(a2-8)Neu5Ac(a2-8)Neu5Ac(a2-8)Neu5Ac(a2-3)[GalNAc(b1-4)]Gal(b1-4)Glc
# Outline: as §1
# [36] = biological target: Neu5Ac(b2-6)Gal(b1-4)GlcNAc
# Outline: as §1
# [37] = biological target: Neu5Gc(a2-3)Gal(b1-3)GlcNAc
# Outline: as §1
binder,measurement,setting,value
B1,glycan array binding signal (z-score),[1],-0.285
same,glycan array binding signal (z-score),[2],-0.26
same,glycan array binding signal (z-score),[3],2.88
same,glycan array binding signal (z-score),[4],9.39
same,glycan array binding signal (z-score),[5],5.36
same,glycan array binding signal (z-score),[6],2.68
same,glycan array binding signal (z-score),[7],-0.288
same,glycan array binding signal (z-score),[8],-0.156
same,glycan array binding signal (z-score),[9],-0.337
same,glycan array binding signal (z-score),[10],-0.346
same,glycan array binding signal (z-score),[11],0.104
same,glycan array binding signal (z-score),[12],-0.296
same,glycan array binding signal (z-score),[13],3.45
same,glycan array binding signal (z-score),[14],-0.287
same,glycan array binding signal (z-score),[15],-0.315
same,glycan array binding signal (z-score),[16],0.09
same,glycan array binding signal (z-score),[17],5.93
same,glycan array binding signal (z-score),[18],0.396
same,glycan array binding signal (z-score),[19],3.83
same,glycan array binding signal (z-score),[20],0.222
same,glycan array binding signal (z-score),[21],3.04
same,glycan array binding signal (z-score),[22],-0.327
same,glycan array binding signal (z-score),[23],-0.311
same,glycan array binding signal (z-score),[24],-0.341
same,glycan array binding signal (z-score),[25],-0.332
same,glycan array binding signal (z-score),[26],-0.338
same,glycan array binding signal (z-score),[27],-0.347
same,glycan array binding signal (z-score),[28],-0.104
same,glycan array binding signal (z-score),[29],-0.346
same,glycan array binding signal (z-score),[30],-0.055
same,glycan array binding signal (z-score),[31],-0.343
same,glycan array binding signal (z-score),[32],-0.178
same,glycan array binding signal (z-score),[33],-0.345
same,glycan array binding signal (z-score),[34],-0.302
same,glycan array binding signal (z-score),[35],-0.331
same,glycan array binding signal (z-score),[36],-0.331
same,glycan array binding signal (z-score),[37],0.216
